Results on seven compounds are retold here after PubChem BioAssay (Tox21).

Unmarked numbers belong to inactive results. Inconclusive results are not listed. The source made the active and inactive calls. Unless noted, calls come from the whole dose curve.

Test [1] can be described thus: Nuclear factor erythroid 2-related factor 2/antioxidant responsive element (Nrf2/ARE) small molecule agonists: luciferase reporter gene qHTS assay in human keratinocytes (AID 1919969). Note: nearly all actives have a fitted effect of over 35% in size. Note: potency is the fitted concentration of half-maximal effect.
The target in test [2] is Gonadotropin-releasing hormone receptor (Homo sapiens) (UniProt P30968). Briefly: Human gonadotropin-releasing hormone receptor (GnRHR) small molecule agonists, calcium flux assay in GnRHR-HEK293 cells (AID 1920063). Note: nearly all actives have a fitted effect of over 35% in size. The gist of the method: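 Calcium flux, agonist mode, human GnRHR stably integrated in HEK293; dye 1 h at 37 C before compound; Ex/Em=480/540 kinetic read, 3 min; 15 concentrations, triplicate.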
Gonadotropin-releasing hormone receptor (Homo sapiens), sequence (P30968 whole entry, looked up): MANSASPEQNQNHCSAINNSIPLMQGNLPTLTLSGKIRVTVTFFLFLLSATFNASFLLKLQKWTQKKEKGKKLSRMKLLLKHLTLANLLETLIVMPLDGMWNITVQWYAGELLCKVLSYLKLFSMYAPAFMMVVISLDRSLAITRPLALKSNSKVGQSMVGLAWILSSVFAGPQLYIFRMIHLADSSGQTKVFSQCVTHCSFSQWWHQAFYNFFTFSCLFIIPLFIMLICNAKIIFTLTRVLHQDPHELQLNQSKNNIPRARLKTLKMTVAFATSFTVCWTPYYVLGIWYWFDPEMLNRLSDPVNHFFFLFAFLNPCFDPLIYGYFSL

Test [3] has as its target KiSS-1 receptor (Homo sapiens) (UniProt Q969F8). Briefly: Human kisspeptin (KISS1R) small molecule agonists, calcium flux assay in KISS1R-HEK293 cells (AID 1920064; active = well fitted activation curve with a large enough effect in the repeat runs). The gist of the method: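 Triplicate 15-concentration series were applied to dye-loaded human KISS1R HEK293 cells, and agonist-evoked calcium fluorescence was captured for 3 min.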
A general note: A change in cytosolic calcium serves as a functional read-out for many receptors and channels.

The nature of test [4]: G protein-coupled receptor (GPCR) small molecule agonists, calcium flux assay: HEK293 wild type cell line counter screen (AID 1920065). The gist of the method:
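Non-specific calcium responders were flagged by adding DMSO-dissolved compounds to dye-loaded cells and reading 480/540 nm fluorescence each second for 3 min; ATP served as positive control.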

A short description of test [5]: p53 small molecule agonists, cell-based qHTS assay with rat liver microsomes (AID 1963578). The gist of the method: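 Rat liver microsome activation: microsomes 0.5 mg/mL, NADPH 0.5 mg/mL final; p53RE-bla cells, 16 h 37 C; LiveBLAzer readout, 2 h RT dark.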
Background: Quantitative high-throughput screening tests each substance at several concentrations.

A short description of test [6]: p53 small molecule agonists, cell-based qHTS assay with human liver microsomes: qHTS cell viability counter screen (AID 1963579). Note: nearly all actives have a fitted effect of over 45% in size. The gist of the method: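 Luminescent CellTiter-Glo read-out, 30 min at room temperature, gauged cytotoxicity in p53RE-bla cells exposed 16 h at 37 C to DMSO-dissolved compounds with metabolic activation by human liver microsomes and NADPH, each 0.5 mg/mL final.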

The nature of test [7]: p53 small molecule agonists, cell-based qHTS assay with rat liver microsomes: qHTS cell viability counter screen (AID 1963580). Note: nearly all actives have a fitted effect of over 45% in size. Note: potency is the fitted concentration of half-maximal effect. The gist of the method:
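Counter screen for cytotoxicity under metabolic activation: rat liver microsomes and NADPH, 0.5 mg/mL final each, added with compounds to p53RE-bla HCT-116 cells; 16 h at 37 C, then ATP luminescence read.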

Test [8] in a line: p53 small molecule agonists, cell-based qHTS assay: qHTS cell viability counter screen (AID 1963581). Note: nearly all actives have a fitted effect of over 45% in size. The gist of the method:
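Multiplexed with the reporter read, a CellTiter-Glo step (30 min, room temperature) gauges ATP-based viability of HCT-116 p53RE-bla cells after 16 h compound incubation at 37 C.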

The nature of test [9]: p53 small molecule agonists, cell-based qHTS assay (AID 1963582; active = well fitted activation curve with a large enough effect in the signal ratio in the repeat runs, not every such curve was filed as active; the % refers to the signal ratio). The gist of the method: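 Beta-lactamase reporter cells (p53RE-bla) treated with compounds for 16 h at 37 C; FRET substrate, 2 h, room temperature; fluorescence intensity.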
Test [10] is described as follows: cAMP Responsive Elements (CRE) small molecule agonists, cell-based qHTS assay (AID 1963590). The gist of the method:
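Quantitative HTS for CRE agonists: HEK 293T CRE-bla cells, overnight plating, 3 h compound incubation at 37 C/5% CO2, then 2 h room-temperature LiveBLAzer B/G FRET substrate loading.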

A short description of test [11]: cAMP Responsive Elements (CRE) small molecule antagonists, cell-based qHTS assay (AID 1963591; active = well fitted inhibition curve with a large enough effect in the signal ratio in the repeat runs, not every such curve was filed as active; the % refers to the signal ratio). The gist of the method: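 Fluorescence intensity from cleaved LiveBLAzer B/G substrate (2 h, room temperature) quantified CRE-bla activity in HEK 293T cells exposed 3 h to compound with 0.25 uM final NKH477.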
Test [12] addresses Beta-2 adrenergic receptor (Homo sapiens) (UniProt P07550). Briefly: Adrenergic beta2 receptor (ADRB2) small molecule antagonists, cell-based qHTS assay (AID 1963592). Note: series mostly up to about 92 µM; nearly all actives have a fitted effect of over 50% in size. The gist of the method:
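Assay format: CHO-ADRB2 cells, 18-20hr seeding at 37C/5% CO2, then compound plus 1nM isoproterenol agonist mix for 0.5hr RT. Homogeneous time-resolved fluorescence cAMP detection after 1hr, expressed as 665/615 nm ratio.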

For test [13], the target named is D(2) dopamine receptor (Homo sapiens) (UniProt P14416). The test can be described thus: Dopamine D2 receptor (DRD2) small molecule agonists, cell-based qHTS assay (AID 1963594). Note: nearly all actives have a fitted effect of over 35% in size. The gist of the method:
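HEK293 cells stably expressing DRD2 were cultured 24 h at 37 C, then given Ro20-1724 (0.1 mM final) and compounds for 10 min at room temperature. NKH477 (200nM) was then added for 30 min. cAMP was read by HTRF.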

For test [14] the target is unchanged. Briefly: Dopamine D2 receptor (DRD2) small molecule antagonists, cell-based qHTS assay (AID 1963595; active = well fitted inhibition curve with a large enough effect in the signal ratio in the repeat runs, with a control signal flat; the % refers to the signal ratio). The gist of the method:
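DRD2-HEK293; 0.1 mM Ro20-1724; cpd 10 min RT; NKH477 200 nM + quinpirole 12 nM, 30 min RT; HTRF cAMP (cAMP-d2/anti-cAMP cryptate), 665/620 nm ratio after 1 h.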

Test [15] is described as follows: p53 small molecule agonists, cell-based qHTS assay with human liver microsomes (AID 1963577).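 Note: p53 response element beta-lactamase reporter cells with liver microsomes plus NADPH.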 The gist of the method: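 p53RE-bla cells; 5 h settle, 37 C/5% CO2; cpd + HLM 0.5 mg/mL + NADPH 0.5 mg/mL (final); 16 h 37 C; LiveBLAzer 2 h RT dark; fluorescence readout.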
Test [16] concerns the target 5-hydroxytryptamine receptor 2A (Homo sapiens) (UniProt P28223). Briefly: 5-hydroxytryptamine receptor 2A (HTR2A) small molecule antagonists, cell-based qHTS assay (AID 1963586). Note: nearly all actives have a fitted effect of over 45% in size. The gist of the method: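 CHO cells stably expressing human HTR2A were plated for 18 h at 37 C, then loaded with calcium dye for 1 h. Compounds were preincubated 5 min at room temperature before DOI (4 nM solution) was added. Kinetic fluorescence was read for 3 min.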

The target is the same in test [17]. Briefly: 5-hydroxytryptamine receptor 2A (HTR2A) small molecule agonists, cell-based qHTS assay (AID 1963587). Note: nearly all actives have a fitted effect of over 30% in size. The gist of the method: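 HTR2A-CHO cells, plated 18 h at 37 C/5% CO2, dye-loaded 1 h at 37 C; compounds in DMSO added by pin tool (agonist mode). Intracellular calcium flux read as kinetic fluorescence on FDSS over 2 min at 1 s intervals.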
Test [18] concerns the target Muscarinic acetylcholine receptor M1 (Homo sapiens) (UniProt P11229). Briefly: Cholinergic receptor muscarinic 1 (CHRM1) small molecule agonists, cell-based qHTS assay (AID 1963589). Note: nearly all actives have a fitted effect of over 35% in size. The gist of the method:
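qHTS, 15-point titration, 3 independent runs: compounds pin-transferred onto dye-loaded CHRM1-CHO cells (human M1), calcium fluorescence followed every second to detect agonism.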

For test [19] the target is unchanged. The test can be described thus: Cholinergic receptor muscarinic 1 (CHRM1) small molecule antagonists, cell-based qHTS assay (AID 1963588). Note: nearly all actives have a fitted effect of over 40% in size. The gist of the method: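 Compounds were tested at 15 concentrations in three independent runs. Dye-loaded CHRM1-CHO cells were exposed 5 min at room temperature before stimulation by acetylcholine added at 50nM. Intracellular calcium was read kinetically on FDSS for 3 min.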

Test [20] addresses Beta-2 adrenergic receptor (Homo sapiens) (UniProt P07550). The test can be described thus: Adrenergic beta2 receptor (ADRB2) small molecule agonists, cell-based qHTS assay (AID 1963593).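 Note: CHO cells stably overexpressing human ADRB2.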 The gist of the method: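 CHO cells stably over-expressing ADRB2 were plated overnight at 37C, then dosed with compounds plus a stimulation mix containing 100uM IBMX and 25uM Ro-20-1724 for 0.5hr at room temperature. cAMP was measured by HTRF competition, 1hr.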
% is set by controls: 0 for no effect and ±100 for the full control effect.

5-hydroxytryptamine receptor 2A (Homo sapiens), sequence (P28223 whole entry, looked up): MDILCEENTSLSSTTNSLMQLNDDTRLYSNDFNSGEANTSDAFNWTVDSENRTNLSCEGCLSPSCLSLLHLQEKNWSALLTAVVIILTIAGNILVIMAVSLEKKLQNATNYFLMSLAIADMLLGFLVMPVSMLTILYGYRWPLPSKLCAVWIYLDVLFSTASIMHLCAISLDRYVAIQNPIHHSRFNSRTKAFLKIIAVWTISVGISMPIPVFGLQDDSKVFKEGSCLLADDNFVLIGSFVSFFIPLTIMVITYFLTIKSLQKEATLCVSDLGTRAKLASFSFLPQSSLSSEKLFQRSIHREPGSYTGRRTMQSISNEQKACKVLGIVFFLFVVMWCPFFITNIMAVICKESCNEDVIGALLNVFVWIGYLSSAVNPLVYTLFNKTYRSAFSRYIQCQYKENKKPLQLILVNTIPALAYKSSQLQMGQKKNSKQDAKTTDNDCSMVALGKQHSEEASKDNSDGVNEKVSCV
Muscarinic acetylcholine receptor M1 (Homo sapiens), sequence (P11229 whole entry, looked up): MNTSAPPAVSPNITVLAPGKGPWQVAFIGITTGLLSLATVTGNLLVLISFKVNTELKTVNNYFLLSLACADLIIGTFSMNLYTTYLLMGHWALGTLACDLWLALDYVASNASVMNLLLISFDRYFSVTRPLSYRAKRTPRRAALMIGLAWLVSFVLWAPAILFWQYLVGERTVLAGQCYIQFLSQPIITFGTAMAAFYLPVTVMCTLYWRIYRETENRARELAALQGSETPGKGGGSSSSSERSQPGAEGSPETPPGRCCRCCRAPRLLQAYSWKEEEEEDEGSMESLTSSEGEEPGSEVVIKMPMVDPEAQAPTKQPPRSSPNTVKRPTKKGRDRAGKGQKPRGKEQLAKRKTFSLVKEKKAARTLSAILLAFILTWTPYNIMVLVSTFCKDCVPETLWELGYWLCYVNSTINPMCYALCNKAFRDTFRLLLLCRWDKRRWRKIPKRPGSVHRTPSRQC
D(2) dopamine receptor (Homo sapiens), sequence (P14416 whole entry, looked up): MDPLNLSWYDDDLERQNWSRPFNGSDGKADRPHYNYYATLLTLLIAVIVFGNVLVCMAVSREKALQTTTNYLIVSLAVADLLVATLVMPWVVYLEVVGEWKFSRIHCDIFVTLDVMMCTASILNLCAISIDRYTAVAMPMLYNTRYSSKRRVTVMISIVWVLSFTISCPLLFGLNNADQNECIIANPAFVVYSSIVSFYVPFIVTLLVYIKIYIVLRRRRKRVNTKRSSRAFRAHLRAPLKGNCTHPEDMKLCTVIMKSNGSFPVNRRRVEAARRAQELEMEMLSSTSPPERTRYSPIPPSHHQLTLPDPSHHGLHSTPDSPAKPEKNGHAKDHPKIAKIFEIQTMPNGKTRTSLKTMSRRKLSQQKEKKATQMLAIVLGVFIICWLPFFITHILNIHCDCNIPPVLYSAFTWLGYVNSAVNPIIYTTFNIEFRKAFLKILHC
KiSS-1 receptor (Homo sapiens), sequence (Q969F8 whole entry, looked up): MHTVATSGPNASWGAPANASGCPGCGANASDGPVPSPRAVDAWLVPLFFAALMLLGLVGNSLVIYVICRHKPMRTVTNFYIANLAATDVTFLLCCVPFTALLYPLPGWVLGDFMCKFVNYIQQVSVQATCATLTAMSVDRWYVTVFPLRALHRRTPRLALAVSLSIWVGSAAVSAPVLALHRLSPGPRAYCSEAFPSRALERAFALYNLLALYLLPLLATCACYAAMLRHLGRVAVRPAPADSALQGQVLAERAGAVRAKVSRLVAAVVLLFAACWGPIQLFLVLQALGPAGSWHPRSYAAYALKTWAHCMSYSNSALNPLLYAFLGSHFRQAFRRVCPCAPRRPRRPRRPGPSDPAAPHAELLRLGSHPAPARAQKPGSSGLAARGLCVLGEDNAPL
Beta-2 adrenergic receptor (Homo sapiens), sequence (P07550 whole entry, looked up): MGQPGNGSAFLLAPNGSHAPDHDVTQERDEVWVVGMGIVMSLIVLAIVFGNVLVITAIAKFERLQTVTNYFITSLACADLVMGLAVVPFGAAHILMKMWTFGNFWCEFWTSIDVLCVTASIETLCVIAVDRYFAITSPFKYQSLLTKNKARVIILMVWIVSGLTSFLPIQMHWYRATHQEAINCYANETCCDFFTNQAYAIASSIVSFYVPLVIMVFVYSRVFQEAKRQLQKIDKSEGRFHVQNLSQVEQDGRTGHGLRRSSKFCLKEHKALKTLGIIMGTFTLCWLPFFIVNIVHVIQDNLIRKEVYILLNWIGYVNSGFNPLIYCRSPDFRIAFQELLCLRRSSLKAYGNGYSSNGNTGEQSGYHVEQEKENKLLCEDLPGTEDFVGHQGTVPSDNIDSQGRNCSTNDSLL

Consider `NCCCNCCSP(=O)(O)O`, for which the activity, positive = activation in test [1] was -4.57% [at 8.39 µM]. Besides, the activity change in test [2] was -1.6% [at 5.22 µM, hits give high values]. The activation in test [3] is -1.03% [at 6.97 µM]; in test [4], -0.178% [at 5.23 µM]; in [5], 0.418% [at 5.99 µM]; in [9], 1.38% [at 5.99 µM]; in test [10], 0.961% [at 8.39 µM]; in test [13] it was -13.4% [at 8.39 µM]. Also, the activity change, negative = cytotoxicity in [6] is -1.63% [at 5.99 µM]; in test [7], 7.5% [at 5.99 µM]; in test [8], 5.99% [at 5.99 µM]. Besides, the activity change, negative = inhibition in [11] is 10.3% [at 8.39 µM]; in test [12], -7.99% [at 8.39 µM]; in [14] it was 5.25% [at 8.38 µM].
On to `C=C(C)C1CCC(C)CC1O` (stereo unspecified), for which the Potency entry in test [1], in [2], in [15], in test [5], in test [9] and in [16] was “inactive” throughout. Also, the Potency entry in [17], in test [10], in test [11], in test [13] and in test [14] was “inactive” throughout. Moreover, the result in test [3] and in test [4] was inactive. Also, the Potency in [7] is 1.62 µM (active).
Take `O=C(OCCCCCCOC(=O)c1ccccc1)c1ccccc1`: the Potency in test [1] is 68.6 µM (active). Further, the Potency entry in test [2], in [15], in test [5], in test [7], in [8] and in test [9] was “inactive” throughout. Moreover, the Potency result in test [16], in test [17], in test [18], in test [10], in [11] and in [12] was “inactive” each time. Besides, the Potency entry in [13] and in test [14] was “inactive” in each case. Also, the outcome in test [3] and in test [4] was inactive.
Regarding `c1ccc(CNCCNCc2ccccc2)cc1`, the Potency entry in test [1], in test [2], in test [15], in [5], in test [7] and in test [8] was “inactive” in each case. The Potency result in [16], in test [19], in [10], in [12], in [13] and in test [14] was “inactive” throughout. The outcome in test [3] and in test [4] was inactive.
As for `O=C(O)Cc1ccc(-c2ccccc2)cc1`, the Potency entry in test [1], in [2], in [15], in [5], in [6] and in [7] was “inactive” in each case. In addition, the Potency entry in [8], in test [9], in [12], in test [13] and in test [14] was “inactive” in each case. For the same compound, the result in test [3] was inactive.
`O=[N+]([O-])c1cccc(S(=O)(=O)NCCNS(=O)(=O)c2cccc([N+](=O)[O-])c2)c1`: the Potency result in test [1], in test [2], in [15], in test [5], in test [8] and in [9] was “inactive” in each case. Further, the Potency entry in test [17], in test [19], in test [18], in test [11], in test [12] and in test [20] was “inactive” in each case. In addition, in [13], the Potency entry was “inactive”. Also, the outcome in [3] and in test [4] was inactive.
In the case of `CCn1nc(Cc2ccccc2)cc1C1CCN(C[C@H]2C[C@H](N(C)[C@@H](C(=O)O)C(C)C)C[C@@H]2c2cccc(F)c2)CC1`, the Potency result in [1], in test [2], in test [15], in [6], in [7] and in test [8] was “inactive” each time. For the same compound, the Potency entry in test [16], in [17], in test [19], in test [18], in test [12] and in [13] was “inactive” throughout. The Potency entry in test [14] was “inactive”. Moreover, the outcome in test [3] and in [4] was inactive.
